hNpr1 antagonist – Natriuretic polypeptide receptor (hNpr1) antagonism - Primary qHTS | AID 1347048, 2019 | 76,000 tested, 1.6% active | Potency, µM (top dose mostly 46.3 µM), without a hit: at the highest dose activity change, negative = inhibition, actives largely listed as inhibitors | Atrial natriuretic peptide receptor 1 (Homo sapiens), P16066 | HEK293 hNpr1 GloSensor cGMP, ANP-stimulated luminescence; calls by dose curve; further: nearly all actives have a fitted effect of over 60% in size
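HEK293 cells stably expressing human Npr1 and cGMP GloSensor pGS-40F, loaded 2 h with 2% GloSensor reagent, given compound 30 min at room temperature. Luminescence read before and 20 min after 0.1 nM hNppA.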
HEK cytotox – Cytotoxic Profiling in HEK 293 Cell Line of Diverse Libraries Using Quantitative High-Throughput Screening. 94,000 tested, 6.6% active. HEK 293 viability, ATP luminescence (CellTiter-Glo), 48-72 h. Potency, µM (doses to about 115 µM), for inactives: top-dose activity change, negative = cytotoxicity, hits mostly inhibitors. AID 1345083, 2018; further: nearly all actives have a fitted effect of over 60% in size
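Read-out: CellTiter-Glo ATP luminescence. Cells: HEK 293, 250 cells/well. Exposure: 48 or 72 hr, 37 degree Celsius.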
GPT2 inh – Primary qHTS assay for inhibitors of Glutamate pyruvate transaminase 2 (GPT2). Alanine aminotransferase 2 (Homo sapiens), Q8TD30. Recombinant GPT2, coupled pyruvate oxidase/HRP Amplex Red fluorescence. Potency, µM (top dose mostly 57.7 µM), for the others: at the highest dose activity change, negative = inhibition, most hits filed as inhibitors. 100,000 tested, 0.25% active; further: nearly all actives have a fitted effect of over 60% in size
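GPT2 10ng/uL, a-KG 250uM, L-Ala 2mM, HEPES pH7.5 + 0.0001% Tween; 30 min RT. Then Amplex mix (PO/HRP/ThPP), 30 min RT dark, fluorescence. AOA 50uM used as positive control.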
NIH3T3 tox – Cytotoxic Profiling in NIH 3T3 Cell Line of Diverse Libraries Using Quantitative High-Throughput Screening | Potency, µM (top dose mostly 96.7 µM), inactives show top-dose activity change, negative = cytotoxicity, usual class: inhibitors | AID 1345082, 2018 | 94,000 tested, 4.3% active | NIH 3T3 viability, CellTiter-Glo ATP luminescence, 48-72 h; further: nearly all actives have a fitted effect of over 55% in size
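Cytotoxicity is measured as loss of cellular ATP: NIH 3T3 cells (400/well) are exposed to compound for 48 or 72 hr at 37 °C, then CellTiter-Glo luminescence is imaged after 10 min at room temperature.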
FLuc inh – Firefly luciferase inhibition profiling of diverse chemical library using quantitative high-throughput screening. Luciferin 4-monooxygenase (Photinus pyralis), P08659. purified P. pyralis luciferase, luminescence, biochemical. Potency, µM (highest dose often 115 µM), hits mostly inhibitors. 76,000 tested, 2.5% active; further: nearly all actives have a fitted effect of over 65% in size
Target sequence (P08659 whole entry, looked up): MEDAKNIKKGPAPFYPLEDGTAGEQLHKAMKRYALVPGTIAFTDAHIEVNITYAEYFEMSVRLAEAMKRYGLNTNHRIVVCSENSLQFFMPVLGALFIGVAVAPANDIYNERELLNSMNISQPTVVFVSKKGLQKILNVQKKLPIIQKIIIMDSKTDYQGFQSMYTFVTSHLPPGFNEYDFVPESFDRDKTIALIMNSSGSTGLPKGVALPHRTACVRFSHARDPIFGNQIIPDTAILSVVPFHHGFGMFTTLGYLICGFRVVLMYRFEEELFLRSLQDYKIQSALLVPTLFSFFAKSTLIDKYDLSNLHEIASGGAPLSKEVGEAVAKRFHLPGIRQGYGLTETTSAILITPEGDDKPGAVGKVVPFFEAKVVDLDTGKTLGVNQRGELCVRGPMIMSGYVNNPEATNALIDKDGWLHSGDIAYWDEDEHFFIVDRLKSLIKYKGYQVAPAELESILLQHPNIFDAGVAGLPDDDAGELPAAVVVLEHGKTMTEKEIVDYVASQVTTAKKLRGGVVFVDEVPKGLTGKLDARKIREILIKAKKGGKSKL
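Cell-free enzyme assay, 10nM P. pyralis luciferase, luciferin and ATP each at 10uM. Inhibition profiled over a 6-point titration, read as luminescence.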
* = called active by the depositor; [ ] = another dose, or the depositor's remark. Sampled rows, rich in hits. Any-hit rate of the full collection: about 10%. Unless noted, the call rests on the fitted dose curve; in most records, active means well fitted curve in the direction sought with a large enough effect; inconclusive means small, poorly fitted or top-dose-only effect, or another doubt; inactive means no such curve, though single readings can be large; an effect the other way counts as inactive or inconclusive. On the % scale 0 is the no-effect control and ±100 the full control effect; potency means the concentration at half of the fitted maximal effect.

CN(Cc1cn(-c2ccccc2)nn1)Cc1noc(C2CCC2)n1 was read as hNpr1 antagonist 6%, HEK cytotox inconclusive, GPT2 inh -7%, NIH3T3 tox -19% and FLuc inh inactive.
Screening CC1(c2ccccc2)N(Cc2cccnc2)C(=O)OC12CCN(C(=O)Cc1ccccc1)CC2 (configuration not stated) returned hNpr1 antagonist 8%, HEK cytotox -8%, GPT2 inh -8%, NIH3T3 tox inconclusive and FLuc inh inactive.
`O=c1cc(N2CCOCC2)oc2c(NCC3CCOCC3)nccc12` gave hNpr1 antagonist 1%[70.6 µM], HEK cytotox -9%[172 µM], GPT2 inh 4%[88.5 µM], NIH3T3 tox 28µM* and FLuc inh inactive.
For O=C(Nc1ccc2c(N3CCOCC3)ncnc2c1)c1ccccc1C(F)(F)F the results were hNpr1 antagonist 5%, HEK cytotox inconclusive, GPT2 inh inactive, NIH3T3 tox 28µM* and FLuc inh inactive.
For COCCNC(=O)Cc1ccc(N(Cc2ccc(C)cc2)C(=O)c2ccco2)cc1 the results were hNpr1 antagonist -2%, HEK cytotox -6%, GPT2 inh inactive, NIH3T3 tox inconclusive and FLuc inh inactive.
`Cc1cnc(-c2ccncc2)n1CCC1CCN(C(=O)C(C)Oc2ccccc2)CC1` (configuration not stated) gave HEK cytotox 45µM*, GPT2 inh inactive and NIH3T3 tox inconclusive.
For CCc1noc(-c2cn(C3CCN(C(=O)c4ccc(C)s4)C3)nn2)n1 (configuration not stated) the results were hNpr1 antagonist inconclusive, HEK cytotox inconclusive, GPT2 inh inactive, NIH3T3 tox -16% and FLuc inh inactive.
Screening O=C(NC1C=CS(=O)(=O)C1)c1ccc2nc(-c3ccc(F)cc3)cn2c1 (configuration not stated) returned hNpr1 antagonist 4%, HEK cytotox 45µM*, GPT2 inh 0%, NIH3T3 tox inconclusive and FLuc inh 40µM*.
Screening O=C(Nc1ccc2c(N3CCCCC3)ncnc2c1)c1ccc(F)cc1F returned hNpr1 antagonist 3%, HEK cytotox 16µM*, GPT2 inh -5%, NIH3T3 tox 22µM* and FLuc inh inconclusive.
`FC(F)(F)c1cccc(C2=NOC3(CCN(Cc4ccccc4)C3)C2)c1` (configuration not stated) gave HEK cytotox 45µM*, GPT2 inh inconclusive and NIH3T3 tox inconclusive.
COc1ccc(-c2nc(-c3c(C)noc3C)cc3[nH]c(C)cc23)cn1 was read as hNpr1 antagonist 8%[70.6 µM], HEK cytotox inconclusive, GPT2 inh inconclusive, NIH3T3 tox inconclusive and FLuc inh inactive.
Screening CCOc1ccccc1NC(=O)Nc1cccc(-c2ccc(N3CCCC3)nn2)c1 returned hNpr1 antagonist -24%, HEK cytotox -22%, GPT2 inh -15%, NIH3T3 tox -25% and FLuc inh 6.3µM*.
Screening CCOc1cc(=O)n2c(c1C(=O)Nc1ccc(S(N)(=O)=O)cc1)CCCC2 returned hNpr1 antagonist -1%, HEK cytotox -10%, GPT2 inh inactive, NIH3T3 tox 2% and FLuc inh inactive.
For COc1ccc(CN2Cc3[nH]cnc3C[C@H]2c2nc(-c3ccncc3)no2)cc1 the results were hNpr1 antagonist -26%[70.6 µM], HEK cytotox inconclusive, GPT2 inh -5%[88.5 µM], NIH3T3 tox inconclusive and FLuc inh inactive.
Screening CCn1ccc(C(=O)N2[C@@H]3CC[C@H]2CC(NC(=O)c2ccc(F)cc2)C3)n1 (some centres not stated) returned hNpr1 antagonist -1%, HEK cytotox -9%, GPT2 inh inactive, NIH3T3 tox -10% and FLuc inh inactive.
`CC(=O)Nc1cccc(-c2cc3c(ccn3C)c(C(=O)NCc3c(C)cc(C)[nH]c3=O)n2)c1` gave hNpr1 antagonist 4%, HEK cytotox inconclusive, GPT2 inh 2%, NIH3T3 tox -25% and FLuc inh inactive.
Screening COc1ccc(C2Cn3nnc(-c4nc(-c5ccccc5F)no4)c3CO2)cc1 (configuration not stated) returned hNpr1 antagonist inconclusive, HEK cytotox -8%, GPT2 inh inactive, NIH3T3 tox inactive and FLuc inh inactive.
Screening Cc1noc(C)c1-c1cc2cc(CO)oc2c(NC2CCN(C)CC2)n1 returned hNpr1 antagonist -22%[70.6 µM], HEK cytotox inconclusive, GPT2 inh -7%[88.5 µM], NIH3T3 tox 45µM* and FLuc inh inactive.
Screening CC(Oc1ccccc1)C(=O)N1CC(Oc2ccc(-c3nc(-c4ccccc4)no3)cc2)C1 (configuration not stated) returned HEK cytotox inconclusive, GPT2 inh inactive and NIH3T3 tox inconclusive.
CC(C)CNc1ccc2c(n1)C(C)(C(=O)Nc1cccnc1)CN(Cc1ccccc1)C2 (configuration not stated) was read as hNpr1 antagonist -17%[70.6 µM], HEK cytotox 50µM*, GPT2 inh inactive, NIH3T3 tox 28µM* and FLuc inh inactive.
O=C(Nc1ccc([C@@H](O)[C@H]2COCC(=O)N2Cc2ccc(F)cc2)cc1)c1cnccn1 was read as hNpr1 antagonist 4%, HEK cytotox inconclusive, GPT2 inh inactive, NIH3T3 tox 2% and FLuc inh inactive.
`COc1ccccc1N1CCN(C2CCCN(Cc3cccc(C)n3)C2)CC1` (configuration not stated) gave hNpr1 antagonist 10%, HEK cytotox inconclusive, GPT2 inh -26%, NIH3T3 tox -4% and FLuc inh inactive.
COCC(=O)NCCC1CCN(C(=O)Nc2ccc(C)cc2)CC1 was read as hNpr1 antagonist -1%, HEK cytotox -1%, GPT2 inh 0%, NIH3T3 tox inactive and FLuc inh inactive.
`CCn1ccnc1C1CCN(C(=O)CC2NC(=O)NC2=O)CC1` (configuration not stated) gave hNpr1 antagonist -3%, HEK cytotox inconclusive, GPT2 inh -13%, NIH3T3 tox inactive and FLuc inh inactive.
Screening COC(=O)c1ccc(NC(=O)N2CC3CN(C(C)C)CC(C2)O3)cc1 returned hNpr1 antagonist 4%, HEK cytotox 0%, GPT2 inh inactive, NIH3T3 tox 0% and FLuc inh inactive.
For CN(C(=O)c1ccc2ccccc2n1)C1CCc2nn(CC3CC3)c(=O)n2CC1 (configuration not stated) the results were hNpr1 antagonist 2%, HEK cytotox 4%, GPT2 inh inactive, NIH3T3 tox -2% and FLuc inh inactive.
`Cc1ccc(C2c3cc(OCc4nc(C(=O)NCC5CC5)co4)ccc3CCN2C(=O)C2CC2)cc1` (configuration not stated) gave hNpr1 antagonist -23%, HEK cytotox 35µM*, GPT2 inh 4%, NIH3T3 tox 28µM* and FLuc inh inactive.
